The text below walks through data of paper PMC4081100, “A DNA-binding-site landscape and regulatory network analysis for NAC transcription factors in Arabidopsis thaliana”.

Holding throughout (experiment): universal protein binding microarray (PBM); transcription factors of Arabidopsis thaliana; high values mean tight binding
The target of one assay is T1, GST-ANAC055(1-171) (Arabidopsis thaliana, UniProt Q9LDY8 1-171).
T1 sequence: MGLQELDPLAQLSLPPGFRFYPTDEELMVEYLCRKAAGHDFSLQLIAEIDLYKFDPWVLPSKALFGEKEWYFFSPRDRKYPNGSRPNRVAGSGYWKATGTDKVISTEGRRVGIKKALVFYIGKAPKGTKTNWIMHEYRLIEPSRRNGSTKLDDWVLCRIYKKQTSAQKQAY
To be noted: protein: recombinant; tags: GST; chain copies: 2; dsDNA, one strand shown. In short, it runs like this:
(§1)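 For zinc-finger proteins, zinc acetate was added while GST-tagged NAC-domain, full-length or DNA-binding-domain proteins were induced in cells. Purification used glutathione–Sepharose 4B, and quantification used A280 or anti-GST western blot. Custom all-10-mer Agilent 4 × 180K arrays, made double-stranded by primer extension, each received a protein at 200 to 500 nM final in duplicate. Scoring covered gapped and ungapped 8-mers, with binding given as the normalised enrichment score (E-score).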

A further assay deals with T2, GST-ATAF1 NAC domain (Arabidopsis thaliana, UniProt Q39013 7-158).
T2 sequence: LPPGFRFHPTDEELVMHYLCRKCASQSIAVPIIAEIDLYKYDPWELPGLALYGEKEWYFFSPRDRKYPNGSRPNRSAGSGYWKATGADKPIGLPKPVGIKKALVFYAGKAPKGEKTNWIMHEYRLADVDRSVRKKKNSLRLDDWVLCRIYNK
To be noted: protein: recombinant; tags: GST; chain copies: 2; dsDNA, one strand shown. In short, it runs like this: as §1

A further assay has as its target T3, GST-NST2(1-184) (Arabidopsis thaliana, UniProt Q9M274 1-184).
T3 sequence: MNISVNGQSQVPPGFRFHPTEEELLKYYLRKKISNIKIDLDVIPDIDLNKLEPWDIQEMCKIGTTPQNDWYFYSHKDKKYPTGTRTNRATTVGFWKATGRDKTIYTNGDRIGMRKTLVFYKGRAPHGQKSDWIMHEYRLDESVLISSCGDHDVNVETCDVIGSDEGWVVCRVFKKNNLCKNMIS
Conditions: protein: recombinant; tags: GST; chain copies: 2; dsDNA, one strand shown. The essentials:
as §1

The target in another assay is T4, GST-NTL8 NAC domain (Arabidopsis thaliana, UniProt Q9XIN7 14-156).
T4 sequence: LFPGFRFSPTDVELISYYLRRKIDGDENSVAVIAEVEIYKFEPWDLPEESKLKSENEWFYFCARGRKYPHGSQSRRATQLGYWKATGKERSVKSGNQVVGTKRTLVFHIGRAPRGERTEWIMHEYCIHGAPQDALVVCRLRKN
Conditions: protein: recombinant; tags: GST; chain copies: 2; dsDNA, one strand shown. The essentials:
as §1

A further assay addresses T5, GST-VND3 NAC domain (Arabidopsis thaliana, UniProt Q9FH59 12-162).
T5 sequence: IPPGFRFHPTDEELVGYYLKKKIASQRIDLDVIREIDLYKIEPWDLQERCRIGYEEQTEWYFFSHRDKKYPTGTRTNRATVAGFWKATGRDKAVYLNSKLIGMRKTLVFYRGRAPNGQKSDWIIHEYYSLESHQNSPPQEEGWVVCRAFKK
Conditions: protein: recombinant; tags: GST; chain copies: 2; dsDNA, one strand shown. In short, it runs like this:
as §1

In another assay the target is GST-WRKY1(266-371) (Arabidopsis thaliana, UniProt Q9SI37 266-371). To be noted: protein: recombinant; tags: GST; dsDNA, one strand shown. The essentials: as §1
GST-WRKY1(266-371), sequence (Q9SI37 266-371): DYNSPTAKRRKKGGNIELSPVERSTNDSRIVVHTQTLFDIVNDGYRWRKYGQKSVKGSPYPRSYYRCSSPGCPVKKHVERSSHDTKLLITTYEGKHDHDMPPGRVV
In the next assay the target is GST-NTL6(1-168) (Arabidopsis thaliana, UniProt Q9SCK6 1-168). To be noted: protein: recombinant; tags: GST; chain copies: 2; dsDNA, one strand shown. In short, it runs like this:
as §1

The target in assay [1] is T6, GST-ANAC092(1-285) full length (Arabidopsis thaliana, UniProt Q9FKA0 1-285).
T6 sequence: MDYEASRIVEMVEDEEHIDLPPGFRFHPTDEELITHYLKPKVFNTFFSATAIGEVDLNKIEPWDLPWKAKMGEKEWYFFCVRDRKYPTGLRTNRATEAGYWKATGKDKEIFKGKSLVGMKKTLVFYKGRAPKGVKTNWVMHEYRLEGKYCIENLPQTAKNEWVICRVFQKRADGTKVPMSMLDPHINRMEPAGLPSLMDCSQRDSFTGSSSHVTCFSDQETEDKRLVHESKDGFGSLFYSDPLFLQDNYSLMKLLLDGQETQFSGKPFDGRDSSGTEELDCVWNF
To be noted: protein: recombinant; tags: GST; chain copies: 2; dsDNA, one strand shown. In short, it runs like this: as §1

The next assay addresses T7, GST-ANAC019 NAC domain (Arabidopsis thaliana, UniProt Q9C932 14-162).
T7 sequence: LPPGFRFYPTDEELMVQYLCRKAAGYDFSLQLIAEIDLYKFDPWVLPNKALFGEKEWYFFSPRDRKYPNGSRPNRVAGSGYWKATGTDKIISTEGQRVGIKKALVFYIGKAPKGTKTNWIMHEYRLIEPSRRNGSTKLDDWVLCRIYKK
Conditions: protein: recombinant; tags: GST; chain copies: 2; dsDNA, one strand shown. In short, it runs like this:
as §1

The target of a further assay is T8, GST-NAP(1-166) (Arabidopsis thaliana, UniProt O49255 1-166).
T8 sequence: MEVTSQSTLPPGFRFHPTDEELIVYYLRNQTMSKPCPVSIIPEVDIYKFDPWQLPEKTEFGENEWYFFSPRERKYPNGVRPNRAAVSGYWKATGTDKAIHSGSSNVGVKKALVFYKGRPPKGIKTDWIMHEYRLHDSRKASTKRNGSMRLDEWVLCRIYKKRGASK
To be noted: protein: recombinant; tags: GST; chain copies: 2; dsDNA, one strand shown. The essentials: as §1

For another assay, the target named is T9, GST-ANAC092(1-176) (Arabidopsis thaliana, UniProt Q9FKA0 1-176).
T9 sequence: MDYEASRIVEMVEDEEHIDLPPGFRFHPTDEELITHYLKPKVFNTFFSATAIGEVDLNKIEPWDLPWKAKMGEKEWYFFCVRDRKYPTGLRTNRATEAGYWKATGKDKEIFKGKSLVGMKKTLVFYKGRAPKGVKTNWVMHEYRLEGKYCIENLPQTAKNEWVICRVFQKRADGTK
To be noted: protein: recombinant; tags: GST; chain copies: 2; dsDNA, one strand shown. In short, it runs like this: as §1

The target in a further assay is T10, GST-VND7 NAC domain (Arabidopsis thaliana, UniProt Q9C8W9 9-158).
T10 sequence: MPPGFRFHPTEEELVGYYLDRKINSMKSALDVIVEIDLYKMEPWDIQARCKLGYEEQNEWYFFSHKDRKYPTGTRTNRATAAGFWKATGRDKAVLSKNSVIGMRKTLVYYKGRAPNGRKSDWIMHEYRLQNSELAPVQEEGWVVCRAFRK
Conditions: protein: recombinant; tags: GST; chain copies: 2; dsDNA, one strand shown. The essentials:
as §1

GST-NTL6(1-168), sequence (Q9SCK6 1-168): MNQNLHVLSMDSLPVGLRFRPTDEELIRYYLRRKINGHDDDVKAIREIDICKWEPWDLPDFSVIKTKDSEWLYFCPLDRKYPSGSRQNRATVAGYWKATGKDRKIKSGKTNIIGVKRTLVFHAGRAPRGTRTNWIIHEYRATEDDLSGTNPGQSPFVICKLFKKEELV

For AATTGACC, the binding signal in the assay with GST-ANAC055(1-171) came out at 0.0684 E-score; in the assay with GST-ATAF1 NAC domain, 0.176 E-score; in the assay with GST-NST2(1-184), 0.0795 E-score; with GST-NTL8 NAC domain, 0.0822 E-score; in the assay with GST-VND3 NAC domain, 0.115 E-score; with GST-WRKY1(266-371) it was 0.47 E-score.

As to ATAAGTCA, the binding signal stood at 0.161 E-score in the assay with GST-NTL6(1-168), 0.101 E-score in [1], 0.105 E-score with GST-VND3 NAC domain and 0.443 E-score in the assay with GST-WRKY1(266-371).

For the sequence AGTCAACG, the binding signal with GST-ANAC019 NAC domain was 0.0747 E-score; in assay [1] it was 0.0699 E-score; in the assay with GST-NAP(1-166) it was 0.0565 E-score; with GST-NST2(1-184), 0.114 E-score; with GST-VND3 NAC domain, 0.115 E-score; with GST-WRKY1(266-371), 0.494 E-score.

In the case of AGTCTTTG, the binding signal in the assay with GST-ANAC092(1-176) came out at 0.0553 E-score; with GST-NTL6(1-168) it was 0.0583 E-score; with GST-ANAC019 NAC domain it was 0.0679 E-score; with GST-ANAC055(1-171) it was 0.0944 E-score; with GST-VND7 NAC domain, 0.125 E-score; with GST-WRKY1(266-371), 0.424 E-score.

As for TAGTCAGA, the binding signal stood at 0.0564 E-score with GST-ATAF1 NAC domain, 0.065 E-score with GST-VND3 NAC domain and 0.428 E-score with GST-WRKY1(266-371).

Consider AGTCTGAC, for which the binding signal with GST-ANAC019 NAC domain is 0.0699 E-score; with GST-ANAC055(1-171), 0.0555 E-score; with GST-NAP(1-166), 0.0965 E-score; in the assay with GST-VND7 NAC domain, 0.0919 E-score; with GST-WRKY1(266-371), 0.422 E-score.

Consider AGTCAAAG, for which the binding signal with GST-NTL8 NAC domain was found to be 0.0881 E-score; with GST-VND7 NAC domain it was 0.0935 E-score; in the assay with GST-WRKY1(266-371) it was 0.486 E-score.

As for ATTCCCTC, the binding signal with GST-NTL6(1-168) is 0.115 E-score; with GST-ANAC019 NAC domain, 0.0664 E-score; with GST-NTL8 NAC domain, 0.421 E-score; in the assay with GST-VND7 NAC domain, 0.0536 E-score.

GAAGTCAA: the binding signal with GST-NTL6(1-168) came to 0.104 E-score; with GST-ANAC019 NAC domain it was 0.0675 E-score; with GST-ATAF1 NAC domain, 0.0967 E-score; in the assay with GST-NTL8 NAC domain it was 0.0673 E-score; with GST-VND7 NAC domain, 0.0707 E-score; in the assay with GST-WRKY1(266-371), 0.482 E-score.

As to AGGGTAAT, the binding signal in the assay with GST-ANAC092(1-176) stood at 0.113 E-score; with GST-NTL6(1-168), 0.143 E-score; with GST-ANAC019 NAC domain, 0.116 E-score; with GST-ANAC055(1-171), 0.17 E-score; in the assay with GST-ATAF1 NAC domain, 0.114 E-score; in [1], 0.108 E-score. For the same sequence, the binding signal came out at 0.0716 E-score with GST-NST2(1-184), 0.441 E-score with GST-NTL8 NAC domain and 0.121 E-score with GST-VND3 NAC domain.

Regarding AGCTTGAC, the binding signal with GST-ANAC092(1-176) worked out at 0.0728 E-score; in the assay with GST-ANAC019 NAC domain, 0.0936 E-score; in assay [1], 0.065 E-score; in the assay with GST-NAP(1-166) it was 0.0572 E-score; in the assay with GST-VND7 NAC domain it was 0.099 E-score; in the assay with GST-WRKY1(266-371), 0.447 E-score.

Turning to GTCAGCAA, the binding signal in the assay with GST-WRKY1(266-371) was 0.403 E-score.

Consider AGAAAGTC, for which the binding signal is 0.0754 E-score with GST-ANAC019 NAC domain; 0.0896 E-score in the assay with GST-ANAC055(1-171); 0.103 E-score with GST-ATAF1 NAC domain; 0.0673 E-score in the assay with GST-NTL8 NAC domain; 0.0756 E-score with GST-VND3 NAC domain; 0.407 E-score with GST-WRKY1(266-371).

In the case of AACGGTCA, the binding signal in the assay with GST-WRKY1(266-371) amounted to 0.435 E-score.

As to AGGTCAGC, the values for the binding signal with GST-VND7 NAC domain and with GST-WRKY1(266-371) were 0.078 E-score and 0.451 E-score, respectively.

Regarding ATTAGTCA, the binding signal with GST-ANAC055(1-171) was 0.0956 E-score; in the assay with GST-ATAF1 NAC domain, 0.109 E-score; with GST-VND3 NAC domain, 0.135 E-score; with GST-WRKY1(266-371), 0.404 E-score.

In the case of CGTCTGAC, the binding signal with GST-WRKY1(266-371) amounted to 0.418 E-score.

ATGTTGAC: the binding signal came out at 0.0521 E-score in the assay with GST-ATAF1 NAC domain, 0.0635 E-score in the assay with GST-VND3 NAC domain and 0.474 E-score in the assay with GST-WRKY1(266-371).

TATGGTCA: the figures for the binding signal with GST-ANAC055(1-171), with GST-VND3 NAC domain and with GST-WRKY1(266-371) were 0.0561 E-score, 0.0521 E-score and 0.428 E-score, respectively.

Regarding AGGAAACT, the binding signal is 0.174 E-score with GST-ANAC092(1-176); 0.227 E-score with GST-NTL6(1-168); 0.0635 E-score with GST-ANAC055(1-171); 0.0874 E-score with GST-ATAF1 NAC domain; 0.186 E-score in [1]; 0.0881 E-score with GST-NAP(1-166). Moreover, the values for the binding signal with GST-NST2(1-184), with GST-NTL8 NAC domain and with GST-VND7 NAC domain were 0.125 E-score, 0.426 E-score and 0.131 E-score, respectively.
